The supplement of paper PMC12636033
± gives the standard deviation of the averaged measurements. In all, about 33,000 sequences were measured (“E-score (rank enrichment, -0.5 to 0.5)”: median about -0.0028, highest 2% from about 0.23 on). Many of the other results were omitted from the sample, so the highest values are more common in it than they were.

test system: 2Sb-muMax20 (muMax20 with two 1,3-bis(methyl)benzene Cys staples, A13C/A17C and Q88C/A92C, C-terminal Lys); assay: PBM 8-mer E-score (E-score (rank enrichment, -0.5 to 0.5)); higher = stronger preferential binding
Method: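 Protein binding microarray (universal PBM chip covering all 10-mers in fixed probe flanks) with chemically synthesized human Max(13-93) bHLH-LZ analogs (not full-length Max) bearing noncanonical residues (hArg, Tha, Aib, Nle at 65) and aromatic Cys staples. Read-out per 8-mer (and its reverse complement): E-score (rank-based enrichment, -0.5 to 0.5) and Z-score of median probe intensity.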

Sequence | PBM 8-mer E-score
CATATGGG | 0.252 ± 0.056
AAATCTGG | -0.19725 ± 4.2e-05
ACCCCCAA | -0.148 ± 0.053
AACACGTA | 0.112 ± 0.046
ATTTTGTG | 0.0967 ± 0.078
CCGGTATC | -0.171 ± 0.092
AAACCTAC | 0.279 ± 0.06
AACAATTC | 0.141 ± 0.011
AAGCGCTT | 0.309 ± 0.011
CAGTCCTC | 0.00033 ± 0.011
GGGGTTGA | 0.138 ± 0.03
AAAACTAA | 0.132 ± 0.019
CTACAACA | 0.0685 ± 0.041
GCCCCATA | 0.356 ± 0.039
ACACATGG | 0.145 ± 0.08
CCGATCAG | -0.247 ± 0.028
CACATTAC | 0.235 ± 0.017
ATGGTTAC | -0.0452 ± 0.019
CCTCTACA | 0.0181 ± 0.028
ATTCTGAA | 0.0149 ± 0.024
GGAATTCC | -0.26 ± 0.055
CCTCTAAC | -0.122 ± 0.012

Sequence | PBM 8-mer E-score
CCCACTTA | 0.2675 ± 0.00044
ATCAAACG | -0.0315 ± 0.075
CTTAACTC | 0.0502 ± 0.01
AGCATTAT | 0.224 ± 0.0032
AATTTTCC | 0.085 ± 0.0046
CCCACTAA | 0.177 ± 0.014
AGGTACAA | 0.0983 ± 0.038
ACGTGTAC | 0.147 ± 0.019
AAATAATG | 0.2315 ± 0.002
AACCCGCC | 0.123 ± 0.0032
ATAACTAA | 0.112 ± 0.031
GGACACGA | -0.122 ± 0.0082
ACCAACTA | 0.0506 ± 0.082
CCACCCCG | 0.0359 ± 0.026
ACTTGCGA | 0.141 ± 0.053
GTGGAGCA | -0.0959 ± 0.032
ATAAGGAT | 0.277 ± 0.0071
CCGACAGG | -0.121 ± 0.008
ATATGAAT | 0.269 ± 0.0035
GTAAGTTA | 0.0157 ± 0.033
AATAAAAG | 0.241 ± 0.065
AACAGCGA | -0.213 ± 0.047

Sequence | PBM 8-mer E-score
TATACCCA | 0.0636 ± 0.015
CAGTATTA | 0.28 ± 0.02
ATTTGTTA | 0.187 ± 0.0095
AAGTACGC | 0.0498 ± 0.026
CTTACGCC | 0.0349 ± 0.067
ATTCGGCA | -0.0961 ± 0.057
GTTGAAAA | 0.103 ± 0.084
ACTGTTTC | 0.0301 ± 0.064
GACGTGTA | -0.0568 ± 0.059
AATGGCGT | 0.0723 ± 0.025
ATAGCGAA | 0.0983 ± 0.034
AGAAGTAA | 0.141 ± 0.011
AGGTAAAG | 0.2635 ± 0.0021
CACCTATG | -0.067 ± 0.015
CAAAATAG | 0.0583 ± 0.12
CGGATAAA | 0.0371 ± 0.069
ACTGTATA | 0.236 ± 0.042
CACCTCTG | -0.0833 ± 0.03
TATGCAAA | 0.0419 ± 0.0014
ATCATGAA | 0.1293 ± 0.00082
CATCGCGA | 0.056 ± 0.036
ATATCATG | 0.178 ± 0.016

Sequence | PBM 8-mer E-score
GGAACATA | 0.0124 ± 0.063
ACCACCCG | -0.0962 ± 0.022
CAGGAATA | -0.0263 ± 0.13
ACATGTGA | 0.308 ± 0.033
AATATCCC | 0.245 ± 0.056
AAGGGTCT | 0.00286 ± 0.1
AACATAAG | 0.118 ± 0.021
ATAAGGTC | 0.231 ± 0.014
GAAGGTAA | 0.0664 ± 0.084
ATATGAAC | 0.111 ± 0.0082
CATATATA | 0.194 ± 0.0063
ATAACCTG | 0.113 ± 0.024
CTTGTTTC | 0.169 ± 0.026
TACGTACA | 0.198 ± 0.0031
ACGTGATG | 0.239 ± 0.0046
ACCCATTA | 0.161 ± 0.015
GAAACATC | 0.0426 ± 0.019
GGGCGGAA | 0.111 ± 0.07
CCCCTTCC | -0.0525 ± 0.1
ACATGAAA | 0.0717 ± 0.024
ATATAATA | 0.274 ± 0.044
